# Data reported in the supplement of paper PMC3342239.
# Counter-ions that a name gives are not always drawn.
# Tested on: Saccharomyces cerevisiae
# Assay: fraction of cells in G1 phase (DNA content, flow cytometry); higher = more cells with unreplicated DNA (G1 delay)
# Conditions: temperature: 30 C, YPD
# Outline: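 Overnight cultures of sensitized JTY2953 were diluted 1∶200 into drug at a final 20 µg/ml and fixed after 6–7 h, and further runs treated dividing JTY2953 or BY4741, fixing them 6 h and 4.33 h later respectively. All growth used YPD at 30°C with S. cerevisiae and library drugs. After ethanol fixation and SYTOX Green staining, flow cytometry recorded 10,000 events. The G1 fraction equals the Dean-Jett-Fox G1 peak area over the G1 plus G2/M areas.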
# [1] = BY4741 PDR5+ SNQ2+, drug added to: actively dividing cells, 4.33 h
# [2] = JTY2953 pdr5 snq2 (sensitized), drug added to: cultures diluted from stationary phase, 6-7 h
# [3] = JTY2953 pdr5 snq2 (sensitized), drug added to: actively dividing cells, 6 h
structure (smiles),measurement,setting,value
NC1CCN(c2c(F)cc3c(=O)c(C(=O)O)cn(C4CC4)c3c2Cl)C1 (stereo not drawn) [Clinafloxacin HCl] (54.6755 µM),fraction of cells in G1 phase,[1],0.359
same,fraction of cells in G1 phase,[2],0.254
C[C@H]1COc2c(N3CCN(C)CC3)c(F)cc3c(=O)c(C(=O)O)cn1c23 [Levofloxacin HCl] (55.344 µM),fraction of cells in G1 phase,[2],0.471
O=c1[nH]c(=O)n([C@H]2C[C@H](O)[C@@H](CO)O2)cc1I [Idoxuridine] (56.4808 µM),fraction of cells in G1 phase,[2],0.515
CCS(=O)(=O)CCn1c([N+](=O)[O-])cnc1C [Tinidazole] (80.8818 µM),fraction of cells in G1 phase,[2],0.443
O=C1CC2(CCCC2)CC(=O)N1CCCCN1CCN(c2ncccn2)CC1 [Buspirone HCl] (51.8789 µM),fraction of cells in G1 phase,[2],0.499
C[C@]12CC[C@@H]3c4ccc(O)cc4CC[C@H]3[C@@H]1CC[C@@H]2O [Estradiol] (73.4239 µM),fraction of cells in G1 phase,[2],0.58
CCN1CCC[C@H]1CNC(=O)c1cc(S(N)(=O)=O)ccc1OC [Sulpiride s (-)] (58.5768 µM),fraction of cells in G1 phase,[2],0.482
CC(C)NCC(O)COc1cccc2ccccc12 (stereo not drawn) [Propranolol] (77.1155 µM),fraction of cells in G1 phase,[2],0.477
C[C@@H](O)[C@H]1C(=O)N2C(C(=O)O)=C(SCCNC=N)C[C@H]12 [Imipenem] (66.8112 µM),fraction of cells in G1 phase,[2],0.486
CC(=O)S[C@@H]1CC2=CC(=O)CC[C@]2(C)[C@H]2CC[C@@]3(C)[C@@H](CC[C@@]34CCC(=O)O4)[C@H]12 [Spironolactone] (48.0095 µM),fraction of cells in G1 phase,[2],0.531
CC1=C(/C=C/C(C)=C/C=C/C(C)=C/C(=O)O)C(C)(C)CCC1 [Retinoic acid] (66.5679 µM),fraction of cells in G1 phase,[2],0.524
Nc1nc(N)nc(-c2cc(Cl)ccc2Cl)n1 [Irsogladine maleate] (78.0958 µM),fraction of cells in G1 phase,[2],0.471
C[C@@H]1CN(c2c(F)c(N)c3c(=O)c(C(=O)O)cn(C4CC4)c3c2F)C[C@H](C)N1 [Sparfloxacin] (50.9672 µM),fraction of cells in G1 phase,[1],0.46
same,fraction of cells in G1 phase,[2],0.366
CCN(CC)CCCC(C)Nc1c2ccc(Cl)cc2nc2ccc(OC)cc12 (stereo not drawn) [Quinacrine 2HCl dihydrate] (50.004 µM),fraction of cells in G1 phase,[2],0.529
COc1c(N2CCNC(C)C2)c(F)cc2c(=O)c(C(=O)O)cn(C3CC3)c12 (stereo not drawn) [Gatifloxacin] (53.276 µM),fraction of cells in G1 phase,[1],0.391
same,fraction of cells in G1 phase,[2],0.335
C[N+](C)(C)[C@@H](Cc1c[nH]c(=S)[nH]1)C(=O)[O-] [Ergothioneine] (87.2209 µM),fraction of cells in G1 phase,[2],0.464
Cc1c(O)cccc1C(=O)N[C@@H](CSc1ccccc1)[C@H](O)CN1C[C@H]2CCCC[C@H]2C[C@H]1C(=O)NC(C)(C)C [Nelfinavir Mesylate] (30.1249 µM),fraction of cells in G1 phase,[2],0.487
CNC(=C[N+](=O)[O-])NCCSCc1ccc(CN(C)C)o1 [Ranitidine HCl] (63.6114 µM),fraction of cells in G1 phase,[2],0.501
CS(=O)(=O)c1ccc([C@H](O)[C@@H](COC(=O)CN)NC(=O)C(Cl)Cl)cc1 [Thiamphenicol glycinate] (48.3934 µM),fraction of cells in G1 phase,[2],0.478
C#C[C@]1(O)CC[C@H]2[C@@H]3CCC4=Cc5oncc5C[C@]4(C)[C@H]3CC[C@@]21C [Danazol] (59.2652 µM),fraction of cells in G1 phase,[3],0.457
same,fraction of cells in G1 phase,[2],0.88
CCCCc1nc(Cl)c(CO)n1Cc1ccc(-c2ccccc2-c2nnn[nH]2)cc1 [Losartan potassium] (43.3825 µM),fraction of cells in G1 phase,[2],0.487
CC(=O)O[C@]1(C(C)=O)CC[C@H]2[C@@H]3C=C(C)C4=CC(=O)CC[C@]4(C)[C@H]3CC[C@@]21C [Megestrol acetate] (52.0129 µM),fraction of cells in G1 phase,[2],0.575
C[C@]12C=CC(=O)C=C1CC[C@H]1[C@@H]3C[C@@H](O)[C@](O)(C(=O)CO)[C@@]3(C)C[C@H](O)[C@@]12F [Triamcinolone] (50.7043 µM),fraction of cells in G1 phase,[2],0.483
COc1cc2c(cc1OC)-c1c/c(=N\c3c(C)cc(C)cc3C)n(C)c(=O)n1CC2 [Trequinsin HCl] (45.2489 µM),fraction of cells in G1 phase,[2],0.425
COC(=O)c1ccccc1O [Methyl salicylate] (131.448 µM),fraction of cells in G1 phase,[2],0.513
CC[C@@]1(O)C[C@H](O[C@H]2C[C@H](N(C)C)[C@H](O[C@H]3C[C@H](O)[C@H](O[C@H]4CCC(=O)[C@H](C)O4)[C@H](C)O3)[C@H](C)O2)c2c(cc3c(c2O)C(=O)c2c(O)cccc2C3=O)[C@H]1C(=O)OC [Aclarubicin] (24.6339 µM),fraction of cells in G1 phase,[1],0.431
same,fraction of cells in G1 phase,[2],0.364
CC[C@]1(O)C[C@H]2CN(CCc3c([nH]c4ccccc34)[C@@](C(=O)OC)(c3cc4c(cc3OC)N(C=O)[C@H]3[C@@](O)(C(=O)OC)[C@H](OC(C)=O)[C@]5(CC)C=CCN6CC[C@]43[C@@H]65)C2)C1 [Vincristine sulfate] (24.243 µM),fraction of cells in G1 phase,[2],0.481
CC(C)(C)c1ccc(C(O)CCCN2CCC(C(O)(c3ccccc3)c3ccccc3)CC2)cc1 (stereo not drawn) [Terfenadine] (42.4008 µM),fraction of cells in G1 phase,[3],0.324
same,fraction of cells in G1 phase,[2],0.776
CC(Oc1c(Cl)cccc1Cl)C1=NCCN1 (stereo not drawn) [Lofexidine] (77.1792 µM),fraction of cells in G1 phase,[2],0.483
COc1ccccc1OCC(O)CN1CCN(CC(=O)Nc2c(C)cccc2C)CC1 (stereo not drawn) [Ranolazine 2HCl] (46.7783 µM),fraction of cells in G1 phase,[2],0.445
CO/N=C(\C(=O)N[C@@H]1C(=O)N2C(C(=O)[O-])=C(C[N+]3(C)CCCC3)CS[C@H]12)c1csc(N)n1 [Cefepime] (41.6174 µM),fraction of cells in G1 phase,[2],0.504
c1ccc(-c2ccc(C(c3ccccc3)n3ccnc3)cc2)cc1 (stereo not drawn) [Bifonazole] (64.4325 µM),fraction of cells in G1 phase,[3],0.474
same,fraction of cells in G1 phase,[2],0.758
CC1CCc2c(N3CCC(O)CC3)c(F)cc3c(=O)c(C(=O)O)cn1c23 (stereo not drawn) [Nadifloxacin] (55.4956 µM),fraction of cells in G1 phase,[1],0.43
same,fraction of cells in G1 phase,[2],0.281
CC(C)n1c(/C=C/[C@@H](O)C[C@@H](O)CC(=O)O)c(-c2ccc(F)cc2)c2ccccc21 [Fluvastatin Na] (48.6053 µM),fraction of cells in G1 phase,[2],0.464
O=C(O)c1cn(C2CC2)c2cc(N3CCNCC3)c(F)cc2c1=O [Ciprofloxacin] (60.3592 µM),fraction of cells in G1 phase,[2],0.461
